The campaign covered roughly 68,000 compounds. About 2,700 (4%) showed an effect of 50% or more. The full list was thinned out, with strong results kept by preference.

The test deals with Plasmodium berghei. The test can be described thus: Screen against P. berghei liver stage (PbLuc), transformed with Luciferase, at 2uM. The format is functional, HepG2. Conditions: tested at 2 uM.
With `Cc1ccc(NC(=O)C2CSCN2C(=O)c2cc[nH]n2)c(C)c1` (stereo not given), the INHIBITION was -16.12%. Next, `CCN(CC)C(=O)CN(C)CCn1nc2ccccn2c1=O`: 8.88%; `Cc1[nH]c2ccccc2c1-c1ccnc(N[C@H](CO)CC(C)C)n1`: -48.87%. Next, `Cc1ncc2c(n1)CN(Cc1nc(-c3ccsc3)oc1C)CC2`: 31.05%; `Cc1ncc(CN(C)C(=O)Nc2ccc(CN3CCOC3=O)cc2)s1`: 10.61%. Regarding `OCC(O)CN1CCc2onc(-c3ccc(C(F)(F)F)cc3)c2C1` (stereo not given), the INHIBITION was found to be -83.25%. For the compound `CCCN(CCO)C(=O)C1CCC(=O)N(Cc2ccc(Cl)cc2)C1` (stereo not given), the INHIBITION is -49.57%. In the case of `Cc1cc(-c2nnn(CCC(N)=O)n2)ccc1F`, the INHIBITION is given as 5%. In the case of `CCN(C)C(=O)c1cc(-c2ccn(C(C)C)n2)n2ccccc12`, the INHIBITION is -8.84%. Consider `CCc1nc(-c2ccc(C(=O)N3CCC4(CC3)OCCO4)cc2)no1`, for which the INHIBITION is 59.75%. The result for `O=C(CCN1CCCC1c1cccs1)N1CCc2sccc2C1` (stereo not given) reads 7.54%. Next, `NC1CCN(C2CCN(c3ccc(-c4ccco4)cc3)CC2)CC1`: 55.36%. For the compound `Cc1ccc(-n2ccnc2)c(C(=O)NCCCN(C)C)c1`, the INHIBITION was 20.21%. Next, `Cc1cc(F)ccc1NC(=O)Cn1cc(C(=O)O)ccc1=O`: 55.39%. For the compound `Cc1cc(CN(C)C(=O)NCc2ccnc(SC(C)(C)C)c2)no1`, the INHIBITION came to 14.69%. Next, `Cn1cc(C(=O)N2C[C@H]3CC(Oc4ccccc4)C[C@H]3C2)cn1` (stereo not given in full): -36.58%. Turning to `O=C(COc1cccc2c1CCC2=O)NCCc1cccs1`, the INHIBITION was determined as -27.22%. For `Cc1cc(C[C@@H]2COC[C@H]2NCc2ccc(C)c(C)c2)on1`, the INHIBITION is reported as 53.24%. Next, `CN(C)CC(=O)N1CC[C@H]2OCC[C@@]2(COCC2CC2)C1`: 11.87%. The result for `Cc1ccc(CN2CC[C@H](c3nnc(COc4ccc(F)cc4)o3)C2)o1` reads 17.76%; that for `Cc1ccc(CN(C(=O)NC2CCS(=O)(=O)C2)C2CC2)o1` (stereo not given), 1.88%; that for `O=C(c1n[nH]c2c1CN(C1CCOCC1)CC2)N1CCCC1`, 30.95%. Next, `COCC(=O)N1CC(C(=O)NCC2CC2)C2(CCOCC2)C1` (stereo not given): -13.16%; `CCc1nnc(SCc2nonc2C)n1C1CC1`: -11.87%.

As to `Cc1nn(C)c(N(C)C)c1CNCc1ccc(Cn2cccn2)cc1`, the INHIBITION came out at 44.37%. The result for `CCc1nc(C2CCCN(C(=O)c3ccc4[nH]nnc4c3)C2)no1` (stereo not given) reads 38.72%.

With `CCn1cc(-c2cc(-c3ccn(C)c3)nc(N)c2C#N)cc1C#N`, the INHIBITION is recorded as 17.19%. As for `NCCCn1nc(C(F)(F)F)c2c1CCC2`, the INHIBITION is recorded as 58.18%. Consider `CCCN(CCO)C(=O)C1CCC(=O)N(CCc2ccc(Cl)cc2)C1` (stereo not given), for which the INHIBITION stood at -16.93%. With `CCC(=O)N1CCCC(Cn2cc(-c3ccc(F)cc3)nn2)C1` (stereo not given), the INHIBITION came to -27.82%. Next, `CCN1c2ccc(-c3cncn3CC(=O)NC(C)(C)C)cc2CC1C` (stereo not given): 51.57%; `CC(C)Nc1cc(-c2c[nH]nc2C2CCN(C(=O)C3CCC3)C2)ccn1` (stereo not given): 16.43%; `CCn1cc(CN2CCCN(C(=O)C3(C)CCOCC3)CC2)cn1`: -1.55%.

`O=C(C1CCOCC1)N1CCC2(CC1)CN(c1ccsc1)C(=O)CO2`: the INHIBITION came to -17.15%. In the case of `COCCOc1cc(C)ccc1NC(=O)N(C)Cc1cnn(C)c1`, the INHIBITION came to 64.16%. On to `O=C1COC2(COCCN(c3ccccn3)C2)CN1c1cccc(F)c1` (stereo not given), for which the INHIBITION is on record as 16.2%. For `N#CCCN(CC1CCOC1)Cn1ccc(-c2cccs2)n1` (stereo not given), the INHIBITION was -42.48%.

For `CCNC(=O)[C@@H]1C[C@@H](NC(=O)c2ccc(C#N)cc2)CN1CCCSC`, the INHIBITION worked out at 22.89%. `Cc1ccc(CCNC(=O)Nc2cc(C(F)(F)F)c[nH]c2=O)o1`: the INHIBITION amounted to -0.12%. The result for `OCCC[C@@H]1CN(c2ncc(Cl)cc2Cl)CC[C@@H]1N1CCOCC1` reads -69.21%; that for `CCNC(=O)[C@@H]1C[C@@H](NC(=O)c2ccsc2)CN1CCCSC`, 68.61%. Next, `O=C(CN1C(=O)CCC1=O)N1CCOCC1`: 9.1%. The result for `c1cnc(N2CCCC3(CCN(CC4CCC4)C3)C2)nc1` (stereo not given) reads -20.98%; that for `CS(=O)(=O)NC1CCCN(Cc2ccc(OCc3ccccn3)cc2)C1` (stereo not given), 10.63%.

For `Cc1cnn(CC2CCCN2Cc2ncc(-c3ccc(F)cc3)o2)c1` (stereo not given), the INHIBITION is on record as 10.52%. As for `CCN1CCC2(CC1)OCCN2C(=O)c1cc(Cl)c(OC)c(Cl)c1`, the INHIBITION is recorded as 19.62%.

Regarding `O=C(Cn1cc(C(=O)O)ccc1=O)NCc1ccc(F)cc1Cl`, the INHIBITION was determined as 9.27%.

As to `CCc1nnc(Nc2cc(C)nc(C3CCN(c4ccncn4)C3)n2)s1` (stereo not given), the INHIBITION is listed as 37.36%. The result for `O=C1C[C@@H]2CCN(Cc3ccccc3)C[C@@H]2CCN1c1ccccc1` reads 44.84%; that for `CNC(=O)[C@@H]1C[C@H](N)CN1S(=O)(=O)c1cc(C)c(Cl)cc1C`, 25.45%; that for `CC(C(=O)NCc1ccnc(N2CCCCCC2)c1)n1cccn1` (stereo not given), 53.33%.

For `CCOc1cccc(C(C)NC(=O)N2CCC(C(N)=O)CC2)c1` (stereo not given), the INHIBITION is -31.3%. Next, `C=C(C)CN1CCC(c2n[nH]c(C3CC3)n2)CC1`: 52.98%; `N#Cc1cccc(N2CC3(CCN(C(=O)c4cccnc4)C3)CC2=O)c1` (stereo not given): 11.72%.

Consider `CC(C)N1CCOC(c2ccnc(N(C)C)n2)C1` (stereo not given), for which the INHIBITION is listed as -2.41%.

The record behind these values is ChEMBL document CHEMBL4513216, “Probing the Open Global Health Chemical Diversity Library for Multistage-Active Starting Points for Next-Generation Antimalarials” (ACS Infect Dis, 2020).
